Measurements reported in PubChem BioAssay AID1259415 (National Center for Advancing Translational Sciences (NCATS), 2018).
Where “and” joins values, the source holds several entries; their conditions need not be identical. Identical values can stand only once. Hit rate of the full screen: of about 410,000 compounds, about 18,000 (4.4%) were called active. Roughly 7% stayed inconclusive and do not appear here. Cut-off read from the data, not from the text of the source: active = activity change below about -60%; inconclusive = no clear call, values can overlap the other calls; inactive = above about -39%. This excerpt belongs to a sample that is enriched for actives. The source holds several records for some structures; these can differ, active in one and inactive in another.

test: qHTS Assay for inhibitors of the human cytomegalovirus (HCMV); details: HFF cells, HCMV-luciferase reporter, 72 h; at 57.5 µM; stronger effect = lower value
Summary of the method: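 Luciferase read-out from HCMV-luciferase-infected HFFs (MOI 1 PFU/cell) 72 h post infection at 37C; compounds added after 16 h cell attachment; activity normalized between buffer-only basal and Salinomycin (10uM) inhibitor controls.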
% is set by controls: 0 for no effect and ±100 for the full control effect.

SMILES	activity change, negative = inhibition
O=[N+]([O-])c1ccccc1-c1cc(-c2ccccc2[N+](=O)[O-])on1	24.9% (inactive)
CCOc1ccc(S(=O)(=O)c2cn(Cc3ccc(OC)cc3)c3ccc(F)cc3c2=O)cc1	5.49% (inactive)
CCOc1cccc(NC(=O)c2ccc(F)c(S(=O)(=O)N(CC)c3cccc(C)c3)c2)c1	-33.3% (inactive)
CC1CCCN1CCC(C(N)=O)(c1ccccc1)c1ccccc1 (stereo not given)	-15% (inactive)
COc1cccc2cc(C(=O)NCc3ccc(C)cc3)c(=N)oc12	-3.52% (inactive)
Cc1cc(NS(=O)(=O)c2ccc3oc(=O)c4ncn(C)c4c3c2)ccc1Br	-24.9% (inactive)
O=C(CCSCc1ccccc1F)N1CCN(c2ccc(Cl)cc2)CC1	-29.1% (inactive)
Cc1cc(F)ccc1NS(=O)(=O)c1ccc(-n2cccn2)cc1	-27.3% (inactive)
CC(C)c1ccc(CN2C(=O)C(n3ccc4ccccc43)c3cccc(F)c32)cc1 (stereo not given)	-19.8% (inactive)
CCOC(=O)Cc1csc(NC(=O)CN(C)S(=O)(=O)c2ccc3c(c2)CCC(=O)N3)n1	14.5% (inactive)
Cc1ccc(CCN2CC(C(=O)NCCc3ccccc3)CC2=O)cc1 (stereo not given)	-5.82% (inactive)
COc1cc(OC)cc(C(=O)Nc2c(C(=O)Nc3ccc(F)cc3)oc3ccccc23)c1	-7.35% (inactive)
CCOC(=O)c1c(NC(=O)/C(C#N)=C/c2ccccc2)sc2c1CCC2	2.23% (inactive)
O=C(OCCN1CCOCC1)C1(c2ccccc2)CCCC1	-35.5% (inactive)
Cc1cccc(-c2nc(SCc3ccc(Br)cc3)n3[nH]c(=O)cc3n2)c1	-0.292% (inactive)
CCOC(=O)C1(C(F)(F)F)N=C(N(C)C)OC(N(C)C)=N1	9.94% (inactive)
COC(=O)C(C)C1Sc2ccccc2NC1=O (stereo not given)	-14.8% (inactive)
CCOC(=O)[C@]12CCC=C1N(Cc1ccco1)C(=O)[C@H](CC(=O)N1CCSCC1)C2	-10.1% (inactive)
COc1ccc(C2=NS(=O)(=O)N(C)C(C(=O)NC(C)c3ccccc3)=C2)cc1 (stereo not given)	-13.9% (inactive) and -20.9% (inactive)
Cc1cccc(-n2ccnc2SCC(=O)Nc2cc(C(F)(F)F)ccc2Cl)c1	-18.2% (inactive)
CCn1nc(C)c(NC(=O)/C=C/c2ccc(OC)c(COc3ccc(Br)cc3)c2)c1C	-68% (active)
Cc1ccc(NC(=O)CN(C)C(=O)Cn2nnc(-c3ccccc3)n2)cc1	-24.5% (inactive)

SMILES	activity change, negative = inhibition
CC(C)(C)c1cc(C(=O)NN)n(Cc2ccc(Cl)cc2Cl)n1	-79.4% (active)
Cc1nn(CC(=O)N2CCN(c3cccc(C(F)(F)F)c3)CC2)c(=O)c2cc3sccc3n12	2.88% (inactive)
COc1ccc(OC)c(-c2noc(N3CCN(c4cc(Cl)ccc4C)CC3)n2)c1	-0.0922% (inactive)
COc1ccccc1NC(=O)c1oc2ccccc2c1NC(=O)C(C)C	0.436% (inactive)
O=C1C(=O)N(CC2COc3ccccc3O2)c2ccccc21 (stereo not given)	-62.4% (active)
CC[C@@H](C)[C@@H](C(=O)N1CCN(C(=O)OC(C)(C)C)CC1)n1cc(CCC(=O)O)nn1	14.7% (inactive)
Cn1cnc2c1c(=O)n(Cc1ccccc1C#N)c(=O)n2C	-66.7% (active)
Cc1sc(C2C(C#N)=C(N)N(c3cccc(Cl)c3)C3=C2C(=O)CCC3)cc1CN1CCOCC1 (stereo not given)	-21.6% (inactive)
CN(c1cccc(NC(=O)c2ccc(CN3CCc4ccccc4C3)cc2)c1)S(C)(=O)=O	-74.1% (active)
COc1ccc(/C=C/C(=O)Nc2c(C)nn(C)c2C)cc1COc1ccc(Br)cc1	-35.2% (inactive)
COc1ccc(NC(=O)CSc2nccn2C2CCCC2)cc1OC	-35.1% (inactive)
CC(C)CC(NC(=O)C1CCCN1C(=O)[C@@H](C)NC(=O)OCc1ccccc1)C(=O)NCC(N)=O (stereo not given in full)	-24.5% (inactive)
COc1ccc(C(=O)C[n+]2ccc(N)c(C)c2C)cc1	-93.4% (active)
O=C(NCc1ccccc1Cl)C1=Cc2cc(Br)ccc2OC1	-3.65% (inactive)
O=C(CCn1ccc2cc(S(=O)(=O)N3CCCC3)ccc21)NCc1cccc(Cl)c1	-10.7% (inactive)
CC(=O)N1CCC(C(=O)OCc2ccc(Cl)cc2)(c2ccccc2)CC1	7.78% (inactive)
C=Cc1ccc(Cn2c(C(=O)O)c(CNC3CCCC3)c3ccc(C)cc32)cc1	-2.87% (inactive)
CC(C)CN1Cc2cc(N3CCCCC3)ccc2-n2nncc2C1	10.2% (inactive)
Cc1cc(C(=O)CCl)c(C)n1CC1COc2ccccc2O1 (stereo not given)	-96.1% (active)
Cc1n[nH]c(=O)nc1N/N=C/c1cccs1	11.4% (inactive)
O=C(Cn1c[n+](CC(=O)c2ccc([N+](=O)[O-])cc2)cn1)c1ccc([N+](=O)[O-])cc1	-34.4% (inactive) and -92.6% (active)
CCOC(=O)N1CCc2c(sc3c2C(=O)NC(c2ccccc2F)N3)C1 (stereo not given)	-3.15% (inactive)

SMILES	activity change, negative = inhibition
O=C(NCc1nnnn1-c1ccc(Cl)cc1)c1ccc([N+](=O)[O-])o1	-63.2% (active)
CC(C)(C)[C@H]1C=C(C(=O)NCc2ccccc2)O[C@@H](OCc2ccc(CO)cc2)C1	-2.88% (inactive)
Cc1cc(C)cc(Oc2nc3c(C)cccn3c(=O)c2/C=C(\C#N)C(=O)NC2CCS(=O)(=O)C2)c1 (stereo not given)	44.8% (inactive)
CCOc1cc(-c2nnc(SCC(=O)NC3CCCC3)nc2-c2ccc(OC)c(OCC)c2)ccc1OC	24.6% (inactive)
Cn1cnc2c1c(=O)n(Cc1c(Cl)cccc1Cl)c(=O)n2C	-6.74% (inactive)
CCOC(=O)c1cccc(NC(=O)C2CCCN(S(=O)(=O)c3cnc[nH]3)C2)c1 (stereo not given)	-78.2% (active)
CC(=O)C[C@@H](O)CC(=O)[C@H]1OC(=O)CCCCCCc2ccccc21	6.44% (inactive)
CNc1cncc(-c2cccc(C(=O)N3CCOCC3)c2)n1	16.3% (inactive)
COc1ccc(Sc2ccc(NC(=O)c3cccc(Cl)c3)cc2C#N)cc1	-22.8% (inactive)
O=C(NCc1ccc(Cl)cc1)c1ccc2c(c1)nnn2C1CCCC1	-1.14% (inactive)
Cc1cc(C(=O)COC(=O)c2cccs2)c(C)n1-c1c(C)n(C)n(-c2ccccc2)c1=O	-1.04% (inactive)
CCCSc1ncc(Cl)c(C(=O)Nc2sc3c(c2C(=O)NCCOC)CCCC3)n1	-24% (inactive)
Cc1cc(NC(=O)CC(C)C)cc(-c2nc3ncccc3o2)c1O	5.83% (inactive)
Cc1nn(Cc2ccc(F)cc2)c(C)c1NC(=O)c1cc(CC(C)C)on1	-39% (inactive)
CCNS(=O)(=O)c1cc(-c2nnc(Nc3cccc(C(F)(F)F)c3)c3ccccc23)ccc1C	34.1% (inactive)
O=[N+]([O-])c1ccc2nc(-c3ccccn3)[nH]c2c1	-79.3% (active)
O=C(COC(=O)CN1C(=O)C2CCCCC2C1=O)Nc1ccc(F)c(F)c1F (stereo not given)	-3.46% (inactive)
Cc1cccc(NC(=O)c2ccc(F)c(S(=O)(=O)N(C)C3CCCCC3)c2)c1	-81.6% (active)
CCc1c(C)nc2c(OC)cccc2c1Cl	-75.4% (active)
O=C1C(=O)N(c2ccccc2)c2ccccc21	43.2% (inactive)
COc1ccc(NC(=O)C2=CC(c3ccc(OC)c(OC)c3)=NS(=O)(=O)N2C)cc1	-70.9% (active)
CCC(C)CN1CCC(CO)(Cc2ccccc2Cl)CC1 (stereo not given)	-7.29% (inactive)

SMILES	activity change, negative = inhibition
COc1ccccc1-c1cc2nc(C)c(CCC(=O)NC3CCCCC3)c(C)n2n1	-7.07% (inactive)
COc1ccc(CNC(=O)c2c[nH]c3c(OC)cc(OC)cc3c2=O)cc1	-39% (inactive)
COCCN1C2=C(COC(C)(C)C2)C(=S)NC1c1ccccc1 (stereo not given)	5.54% (inactive)
Cc1ccc(C(C)(C)C)c(OCCCCN2CCCC2)c1	-65.6% (active)
OCC1(CCc2ccccc2)CCN(Cc2ccc3nsnc3c2)CC1	13.2% (inactive)
CCOc1ccc(S(=O)(=O)N(CC(=O)NCCSCc2ccc(C)cc2)c2ccccc2)cc1	21.6% (inactive)
COc1cccc(CNC(=O)C2CCCN(c3ncnc4c3nc3n4CCCCC3)C2)c1 (stereo not given)	-15.7% (inactive)
COc1ccc(S(=O)(=O)N(C)C[C@H]2Oc3ccc(NS(=O)(=O)c4cccs4)cc3CC(=O)N([C@H](C)CO)C[C@H]2C)cc1	8.23% (inactive)
Cc1ccc(S(=O)(=O)c2nc(-c3cccs3)oc2N2CCCCC2)cc1	-15.8% (inactive)
Cc1cccc(N=Nc2c(O)[nH]c3ccc(F)cc23)c1	101% (inactive)
O=C1C=C(c2ccc(Cl)cc2)C(=O)N1Nc1ccccc1	-97.6% (active)
CCCCn1nc2ccccc2c1OCC	-7.88% (inactive)
COC(=O)CC(=O)N1CCN(c2ccc(Cl)c(Cl)c2)CC1	-31.5% (inactive)
O=c1[nH]c2ccccc2n1C1CCN(CCOc2ccccc2)CC1	-29.7% (inactive)
CCOC1=C2[C@@H](CN(S(=O)(=O)c3ccc(C)cc3)[C@H]2c2ccccc2F)[C@H]2C(=O)N(Cc3ccccc3)C(=O)[C@H]2C1	-19.7% (inactive)
COCCn1c(C)cc(C(=O)COC(=O)CNC(=O)c2ccco2)c1C	0% (inactive)
CCC1CCCCN1S(=O)(=O)c1ccc(NC(=O)c2cc(=O)c3ccccc3o2)cc1 (stereo not given)	-21.4% (inactive)
Cc1cc(C)c(C(=O)CSc2nc(C)cc(=O)[nH]2)c(C)c1	19% (inactive)
COc1cc(OC)cc(C(=O)Nc2ccc3nc(Nc4cccc(C(F)(F)F)c4)cc(C)c3c2)c1	-92.6% (active)
